Screens: PubChem BioAssay, National Center for Advancing Translational Sciences (NCATS)
LmPK inh = blocks Leishmania mexicana pyruvate kinase activity; Q27686; purified LmPK, Kinase-Glo ATP luminescence, 1 h; Potency, µM (titrated, usually from 57.5 µM), for inactives: top-dose activity change, negative = inhibition, actives largely listed as inhibitors; actives 0.37% (n = 290,000); AID 1721
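Screened at intermediate enzyme activity to detect both inhibitors and activators: LmPK at 0.1 nM, with a 0.5 nM enzyme column as activation reference. PEP 0.5 mM, ADP 0.1 mM; ATP detected by luminescence after 1 h.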
Tb PYK inh = inhibitors of Trypanosoma brucei pyruvate kinase; Potency, µM (titrated, usually from 76.8 µM), for inactives: top-dose activity, negative = inhibition, most hits filed as inhibitors; actives 0.12% (n = 410,000); Q57TT1; TbPYK enzyme, Kinase-Glo Plus ATP luminescence, 45 min; further: nearly all actives have a fitted effect of over 50% in size
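Assay buffer: 50 mM TEA pH 7.2, 100 mM KCl, 10 mM MgCl2, 0.05% BSA, 0.01% Tween-20. Pyruvate kinase from T. brucei plus substrate met compound, then ADP (130 uM final). Luminescence was read post 45 min RT.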
RE007 growth inh = less growth of the S. pombe RE007 Vpr strain; S. pombe RE007 Vpr strain, BacTiter-Glo ATP luminescence, 24 h; Potency, µM (titrated, usually from 92.2 µM), for inactives: at the highest dose activity change, negative = less growth, most hits filed as inhibitors; actives 0.21% (n = 360,000); AID 651644; active means well fitted falling curve with a large enough effect; inconclusive means small, poorly fitted or top-dose-only effect; inactive means no such curve, though single readings can be large or run the other way; further: nearly all actives have a fitted effect of over 50% in size
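Fission yeast RE007 carrying one integrated HIV-1 vpr copy, seeded at OD 0.01 in PMG+AL medium with 23 nL pinned compound. Grown 24 h at 30 degrees; viability read by BacTiter-Glo luminescence after 5 min.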
Sm TGR inh = S. mansoni TGR enzyme inhibition | Potency, µM (top dose mostly 114 µM), inactives show top-dose activity change, negative = inhibition, hits mostly inhibitors | purified TGR, DTNB reduction, TNB absorbance 405 nm | Q962Y6 | actives 3% (n = 360,000) | AID 485364; further: nearly all actives have a fitted effect of over 60% in size
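Kinetic colorimetric format: TGR-catalysed, NADPH-driven DTNB reduction monitored via TNB absorbance. Enzyme dispensed at 20 nM; compound exposure 15 min at room temperature before reaction start.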
FBPA Giardia inh = blocks Giardia fructose-bisphosphate aldolase activity | actives 0.71% (n = 290,000) | Potency, µM (doses to about 59.6 µM), for the others: top-dose activity, negative = inhibition, hits mostly inhibitors | A8B2U2 | AID 2451 | purified Giardia FBPA; further: nearly all actives have a fitted effect of over 55% in size
Target sequence (A8B2U2 whole entry, looked up): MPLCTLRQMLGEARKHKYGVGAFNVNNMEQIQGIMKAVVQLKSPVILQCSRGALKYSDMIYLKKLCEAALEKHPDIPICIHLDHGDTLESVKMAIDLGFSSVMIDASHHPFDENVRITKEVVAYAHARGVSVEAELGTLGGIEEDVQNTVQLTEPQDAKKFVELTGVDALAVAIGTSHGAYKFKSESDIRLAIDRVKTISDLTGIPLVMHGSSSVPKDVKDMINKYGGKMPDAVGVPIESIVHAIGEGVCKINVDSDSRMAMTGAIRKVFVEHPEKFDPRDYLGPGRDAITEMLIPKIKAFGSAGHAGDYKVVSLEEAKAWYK
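40 nM FBPA preincubated 10 min at RT with compound (up to 57.5 uM final), then substrate plus GAPDH/TPI/NAD/arsenate coupling and diaphorase/resazurin added. Fluorescence read after 20 min at RT, 525/598 nm.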
The depositor's hits bear a star; ? = inconclusive; / = no result given; [ ] = remark or other dose. Hits are enriched below; roughly 3.3% of the tested compounds scored in any of these assays. Unless noted, the call rests on the fitted dose curve; in most records, active means well fitted curve in the direction sought with a large enough effect; inconclusive means small, poorly fitted or top-dose-only effect, or another doubt; inactive means no such curve, though single readings can be large; an effect the other way counts as inactive or inconclusive. On the % scale 0 is the no-effect control and ±100 the full control effect; potency means the concentration at half of the fitted maximal effect.

SMILES | LmPK inh | Tb PYK inh | RE007 growth inh | Sm TGR inh | FBPA Giardia inh
CCCC(=O)Nc1ccc(-c2csc(N/N=C\c3ccncc3)n2)cc1 | 2.5% | ? | 3.2% | 17.8µM* | 0.1%
CC(C)N(C(=O)Nc1ccc2nccnc2c1)C(C)C | -0.9% | 0.2% | -10.5% | 1.7% | 3.54µM*
COc1ccc(OCCC(=O)Nc2nccs2)cc1 | 0.2% | -5.0% | 51.0% | / | 5.1%
O=c1oc2ccccc2cc1-c1nc2c(s1)CCCC2 | 12.6µM* | -20.5% | -3.9% | 0.0% | 4.2%
COc1ccc2oc(-c3ccccc3)c(C(=O)N3CCOCC3)c2c1 | 1.3% | -6.8% | -15.0% | 2.6% | 7.3%
Cc1ccc(NC(=O)CC2SC(=NC3CCCCC3)NC2=O)cc1 (stereo unspecified) | -5.5% | 0.5% | -0.9% | 50.1µM* | -0.5%
O=C(CCN1CCc2ccccc2C1)c1ccc2c(c1)OCCO2 | 5.0% | -24.1% | 7.94µM* | 0.282µM* | -1.6%
Cc1ccccc1CN1CCNC(=O)C1CC(=O)O (stereo unspecified) | 2.8% | 2.6% | -8.8% | 25.1µM* | -10.8%
CC(C)CCSc1cc(NCCO)c([N+](=O)[O-])c2nonc12 | 1.4% | 30.9% | 11.8% | 2.51µM* | ?
S=C(NCc1ccc(Cl)cc1)Nc1ccc(Cl)cc1Cl | 1.4% | -7.4% | -11.3% | -15.6% | -5.9%
COc1ccc2nc(NC(=S)NC(=O)c3ccco3)sc2c1 | -2.7% | 0.9% | 6.3% | -15.5% | ?
Cc1nc(NC(=O)c2ccco2)sc1C(=O)O | 25.1µM* | 25.1µM* | ? | -10.4% | -5.7%
S=C(NCc1ccncc1)Nc1ccccc1 | 2.3% | 3.9% | 7.8% | -29.7% | 1.0%
Cc1nnc(SCC2=C(C(=O)O)N3C(=O)C(NC(=O)COc4ccccc4)C3SC2)s1 (stereo unspecified) | / | -16.2% | -7.4% | 7.94µM* | /
CCCOc1ccc(C(C)=O)cc1Cc1c(O)[nH]c(=S)[nH]c1=O | -0.7% | ? | -0.8% | -4.0% | ?
O=C(CCn1c(=O)c2cccn2c2cccnc21)N1CCN(c2ccc(F)cc2)CC1 | / | -7.1% | / | 3.6% | /
O=S(=O)(c1ccc(Cl)cc1)c1snnc1-c1ccccc1 | 9.2% | -0.2% | -19.5% | 12.6µM* | -11.4%
COc1cc(/C=C/C(=O)OCC(=O)Nc2ccc([N+](=O)[O-])cc2)ccc1O | 3.8% | -4.2% | -9.0% | -9.5% | -13.2%
Cc1ccc(C(=O)NC(=S)NNC(=O)c2ccc([N+](=O)[O-])cc2)cc1 | 6.6% | -8.0% | -6.7% | 1.0% | ?
COc1cc(CN2CCNC(=O)C2CC(=O)NCCC2=CCCCC2)cc(OC)c1 (stereo unspecified) | 3.5% | -1.6% | 0.0% | 39.8µM* | -19.0%
CC[n+]1c(/C=C/c2ccc(OC)c(OC)c2)ccc2ccccc21 | 1.2% | -8.9% | -27.2% | -34.1% | -2.8%
CCCC1(C(=O)OCC)NC(c2ccc(N(C)C)cc2)C2C(=O)N(c3ccccc3)C(=O)C21 (stereo unspecified) | -1.5% | -12.1% | 0.7% | -16.5% | 3.1%
Oc1cccc2c(NC(=S)Nc3ccc(SC(F)F)cc3)cccc12 | 2.8% | -3.5% | -14.4% | -11.6% | 1.77µM*
O=C1NC(=S)S/C1=C1\Sc2ccccc2N1CCCS(=O)(=O)O | 15.8µM* | 0.3% | 5.1% | 2.0% | ?
COC(=O)c1ccccc1NC(=O)COC(=O)/C=C/c1cccs1 | / | -9.7% | 3.4% | / | /
O=C(CNC(=O)C(c1ccccc1)c1ccccc1)N/N=C\c1cccc(O)c1 | 2.0% | -4.9% | -9.9% | 16.3% | -0.4%
S=c1nc(-c2ccccc2)n(CCCn2ccnc2)c2c1CCCC2 | 1.7% | 2.0% | -2.2% | 44.7µM* | -12.0%
CC(C)Sc1nnc(-c2ccc(S(=O)(=O)N3CCOCC3)cc2)n1C | -8.1% | 1.7% | 2.6% | 50.1µM* | -3.3%
Cc1cccc(NS(=O)(=O)c2cccc(C(=O)N3CCN(S(=O)(=O)c4ccccc4)CC3)c2)c1 | / | 0.6% | 2.3% | 1.1% | /
